Assay results taken from the supplement of paper PMC11732987, “Enantioselective OTUD7B fragment discovery through chemoproteomics screening and high-throughput optimisation” (Communications Chemistry, 2025).

Key:
Experiment in all cases: log2 ratio of Biotin-Ahx-Ub-VS probe labelling (fragment/DMSO); higher = less target engagement (more negative = stronger competition), active = hit call of the paper (q ≤ 0.05, log2 ratio ≤ -1)
Conditions in all cases: compound concentration: 200 uM; treatment time: 3 h
USP42 = biological target: T1, USP42 (UniProt Q9H9J4)
T1 sequence (whole entry): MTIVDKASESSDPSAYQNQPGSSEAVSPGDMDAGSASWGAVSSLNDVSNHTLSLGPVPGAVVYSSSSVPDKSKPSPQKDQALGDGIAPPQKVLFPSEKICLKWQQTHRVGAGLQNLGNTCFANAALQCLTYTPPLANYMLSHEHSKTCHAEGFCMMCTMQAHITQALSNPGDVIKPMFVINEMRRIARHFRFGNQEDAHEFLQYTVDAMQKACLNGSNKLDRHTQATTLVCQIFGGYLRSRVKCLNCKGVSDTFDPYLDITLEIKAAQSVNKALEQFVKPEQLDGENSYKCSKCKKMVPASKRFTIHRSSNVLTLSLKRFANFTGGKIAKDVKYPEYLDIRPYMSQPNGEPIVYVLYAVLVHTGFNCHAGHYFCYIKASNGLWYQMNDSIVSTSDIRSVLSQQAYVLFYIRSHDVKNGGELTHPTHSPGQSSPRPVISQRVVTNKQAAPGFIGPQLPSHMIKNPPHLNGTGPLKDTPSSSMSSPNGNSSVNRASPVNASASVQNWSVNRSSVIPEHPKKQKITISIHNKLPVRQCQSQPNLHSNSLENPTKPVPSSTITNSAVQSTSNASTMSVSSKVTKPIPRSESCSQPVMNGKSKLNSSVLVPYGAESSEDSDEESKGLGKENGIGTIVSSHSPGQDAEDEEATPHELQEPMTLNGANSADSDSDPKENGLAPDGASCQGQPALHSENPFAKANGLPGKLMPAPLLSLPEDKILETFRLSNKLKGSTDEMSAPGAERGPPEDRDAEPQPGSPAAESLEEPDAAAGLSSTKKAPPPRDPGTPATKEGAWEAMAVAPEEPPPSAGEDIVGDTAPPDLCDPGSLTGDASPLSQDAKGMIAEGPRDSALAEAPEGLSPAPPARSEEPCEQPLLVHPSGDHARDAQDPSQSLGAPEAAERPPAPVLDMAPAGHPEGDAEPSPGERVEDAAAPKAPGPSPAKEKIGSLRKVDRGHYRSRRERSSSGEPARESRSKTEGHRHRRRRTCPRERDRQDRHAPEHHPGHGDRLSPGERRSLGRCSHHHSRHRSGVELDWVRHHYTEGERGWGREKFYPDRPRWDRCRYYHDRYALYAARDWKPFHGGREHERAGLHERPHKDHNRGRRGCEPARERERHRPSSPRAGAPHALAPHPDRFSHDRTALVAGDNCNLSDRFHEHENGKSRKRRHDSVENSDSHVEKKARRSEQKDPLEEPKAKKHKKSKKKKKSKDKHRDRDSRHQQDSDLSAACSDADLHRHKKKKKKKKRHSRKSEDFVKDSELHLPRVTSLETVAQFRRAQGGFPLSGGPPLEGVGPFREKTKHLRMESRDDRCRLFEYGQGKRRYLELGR
How it was run: (§1)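 Each value is an average log2 ratio of fragment to vehicle, tested by unpaired t-test. The underlying Spectronaut label-free quantities were global-median-normalised, and only proteins with ≥2 unique peptides were included. Triplicate HEK293T lysate samples (495 µg) were exposed to fragment at 200 µM or vehicle for 3 h, then to Biotin-Ahx-Ub-VS at 0.5 µM final for 1 h, before NeutrAvidin enrichment of labelled DUBs, LysC and trypsin digestion, and diaPASEF LC-MS/MS.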

USP46 = USP46 (UniProt P62068)
How it was run: as §1

USP47 = biological target: T2, USP47 (UniProt Q96K76)
T2 sequence (whole entry): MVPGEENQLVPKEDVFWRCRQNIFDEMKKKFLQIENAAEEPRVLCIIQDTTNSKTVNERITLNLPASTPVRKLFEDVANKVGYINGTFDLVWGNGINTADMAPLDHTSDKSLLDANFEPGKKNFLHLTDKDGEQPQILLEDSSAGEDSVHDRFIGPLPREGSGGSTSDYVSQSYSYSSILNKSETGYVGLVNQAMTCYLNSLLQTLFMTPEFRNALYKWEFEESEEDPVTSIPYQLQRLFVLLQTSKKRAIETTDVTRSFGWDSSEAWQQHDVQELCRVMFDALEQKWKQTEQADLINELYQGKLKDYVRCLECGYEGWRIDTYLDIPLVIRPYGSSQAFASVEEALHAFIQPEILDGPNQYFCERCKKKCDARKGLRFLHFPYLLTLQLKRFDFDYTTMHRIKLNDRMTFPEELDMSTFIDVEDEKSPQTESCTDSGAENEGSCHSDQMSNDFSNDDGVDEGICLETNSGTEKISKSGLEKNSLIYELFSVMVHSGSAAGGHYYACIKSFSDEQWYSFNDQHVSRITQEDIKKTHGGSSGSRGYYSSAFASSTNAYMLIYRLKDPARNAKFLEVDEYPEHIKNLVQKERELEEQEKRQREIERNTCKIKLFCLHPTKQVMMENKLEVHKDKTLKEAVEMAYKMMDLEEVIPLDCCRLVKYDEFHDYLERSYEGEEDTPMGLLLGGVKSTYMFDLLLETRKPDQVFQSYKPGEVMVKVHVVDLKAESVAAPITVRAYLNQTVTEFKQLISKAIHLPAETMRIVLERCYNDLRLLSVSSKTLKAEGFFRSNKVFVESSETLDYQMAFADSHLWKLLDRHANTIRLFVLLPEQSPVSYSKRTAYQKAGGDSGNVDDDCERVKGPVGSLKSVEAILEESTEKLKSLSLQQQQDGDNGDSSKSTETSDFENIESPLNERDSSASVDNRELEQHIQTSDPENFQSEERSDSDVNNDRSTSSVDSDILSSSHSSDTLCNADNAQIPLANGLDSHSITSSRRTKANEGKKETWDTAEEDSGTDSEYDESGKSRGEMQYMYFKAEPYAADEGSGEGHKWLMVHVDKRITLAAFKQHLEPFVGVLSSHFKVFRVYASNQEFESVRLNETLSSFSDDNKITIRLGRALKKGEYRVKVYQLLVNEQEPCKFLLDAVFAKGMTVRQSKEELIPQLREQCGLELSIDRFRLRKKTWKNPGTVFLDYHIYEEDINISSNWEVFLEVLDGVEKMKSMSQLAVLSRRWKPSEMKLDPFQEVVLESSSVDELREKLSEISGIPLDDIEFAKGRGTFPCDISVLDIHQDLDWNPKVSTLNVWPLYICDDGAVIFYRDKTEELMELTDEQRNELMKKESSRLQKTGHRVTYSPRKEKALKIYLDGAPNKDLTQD
How it was run: as §1

USP48 = biological target: T3, USP48 (UniProt Q86UV5)
T3 sequence (whole entry): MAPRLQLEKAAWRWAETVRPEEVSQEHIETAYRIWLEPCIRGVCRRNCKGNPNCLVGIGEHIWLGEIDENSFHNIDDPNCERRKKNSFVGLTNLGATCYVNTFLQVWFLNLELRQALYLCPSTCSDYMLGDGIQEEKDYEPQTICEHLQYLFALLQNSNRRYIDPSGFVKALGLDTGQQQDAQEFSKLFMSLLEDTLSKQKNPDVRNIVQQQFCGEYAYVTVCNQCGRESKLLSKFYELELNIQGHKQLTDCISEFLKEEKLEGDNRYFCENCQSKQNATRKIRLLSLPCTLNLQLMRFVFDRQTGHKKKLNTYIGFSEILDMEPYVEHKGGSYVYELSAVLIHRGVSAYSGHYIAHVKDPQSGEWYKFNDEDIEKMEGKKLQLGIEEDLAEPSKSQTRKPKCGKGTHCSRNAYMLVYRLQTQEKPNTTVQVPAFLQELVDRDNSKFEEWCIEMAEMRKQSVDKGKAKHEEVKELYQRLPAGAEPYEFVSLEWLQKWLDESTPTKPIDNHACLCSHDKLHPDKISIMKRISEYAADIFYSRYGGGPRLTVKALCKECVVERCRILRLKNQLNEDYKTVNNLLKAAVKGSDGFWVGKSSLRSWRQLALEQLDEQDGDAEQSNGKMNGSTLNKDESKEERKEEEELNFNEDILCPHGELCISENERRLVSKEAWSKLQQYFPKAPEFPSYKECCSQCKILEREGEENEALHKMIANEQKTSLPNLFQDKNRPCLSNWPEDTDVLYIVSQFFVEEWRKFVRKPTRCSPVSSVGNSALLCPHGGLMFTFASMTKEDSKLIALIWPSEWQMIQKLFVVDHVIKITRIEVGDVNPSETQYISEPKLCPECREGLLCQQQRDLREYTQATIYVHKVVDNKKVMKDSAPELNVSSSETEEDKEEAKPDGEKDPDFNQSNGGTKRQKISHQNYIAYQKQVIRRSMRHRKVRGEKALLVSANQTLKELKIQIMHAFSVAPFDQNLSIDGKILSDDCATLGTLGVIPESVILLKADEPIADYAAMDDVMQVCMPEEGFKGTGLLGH
How it was run: as §1

USP5 = biological target: T4, USP5 (UniProt P45974)
T4 sequence (whole entry): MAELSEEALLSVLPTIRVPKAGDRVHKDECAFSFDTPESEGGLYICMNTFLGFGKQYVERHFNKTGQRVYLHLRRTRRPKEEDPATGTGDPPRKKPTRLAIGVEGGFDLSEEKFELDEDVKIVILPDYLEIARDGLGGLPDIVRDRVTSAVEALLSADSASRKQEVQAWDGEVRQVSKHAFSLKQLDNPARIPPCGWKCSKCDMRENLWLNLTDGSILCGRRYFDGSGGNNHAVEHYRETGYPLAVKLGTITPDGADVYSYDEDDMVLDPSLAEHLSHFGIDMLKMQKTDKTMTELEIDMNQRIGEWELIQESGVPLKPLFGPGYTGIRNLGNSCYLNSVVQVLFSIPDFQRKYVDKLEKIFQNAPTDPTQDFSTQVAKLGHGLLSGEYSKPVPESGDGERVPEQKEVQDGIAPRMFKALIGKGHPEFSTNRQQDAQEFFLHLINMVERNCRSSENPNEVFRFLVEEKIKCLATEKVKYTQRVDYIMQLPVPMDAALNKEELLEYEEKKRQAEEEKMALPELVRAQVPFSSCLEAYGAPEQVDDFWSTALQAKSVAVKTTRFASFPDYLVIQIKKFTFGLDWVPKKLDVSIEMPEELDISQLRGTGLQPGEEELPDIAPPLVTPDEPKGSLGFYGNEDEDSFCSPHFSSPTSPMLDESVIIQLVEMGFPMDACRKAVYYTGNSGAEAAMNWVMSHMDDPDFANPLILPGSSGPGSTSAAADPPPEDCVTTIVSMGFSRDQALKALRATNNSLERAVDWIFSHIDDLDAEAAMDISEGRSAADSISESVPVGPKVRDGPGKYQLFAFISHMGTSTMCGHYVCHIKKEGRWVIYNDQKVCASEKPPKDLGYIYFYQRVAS
How it was run: as §1

USP54 = USP54 (UniProt Q70EL1)
How it was run: as §1

USP7 = USP7 (UniProt Q93009)
How it was run: as §1

USP8 = biological target: T5, USP8 (UniProt P40818)
T5 sequence (whole entry): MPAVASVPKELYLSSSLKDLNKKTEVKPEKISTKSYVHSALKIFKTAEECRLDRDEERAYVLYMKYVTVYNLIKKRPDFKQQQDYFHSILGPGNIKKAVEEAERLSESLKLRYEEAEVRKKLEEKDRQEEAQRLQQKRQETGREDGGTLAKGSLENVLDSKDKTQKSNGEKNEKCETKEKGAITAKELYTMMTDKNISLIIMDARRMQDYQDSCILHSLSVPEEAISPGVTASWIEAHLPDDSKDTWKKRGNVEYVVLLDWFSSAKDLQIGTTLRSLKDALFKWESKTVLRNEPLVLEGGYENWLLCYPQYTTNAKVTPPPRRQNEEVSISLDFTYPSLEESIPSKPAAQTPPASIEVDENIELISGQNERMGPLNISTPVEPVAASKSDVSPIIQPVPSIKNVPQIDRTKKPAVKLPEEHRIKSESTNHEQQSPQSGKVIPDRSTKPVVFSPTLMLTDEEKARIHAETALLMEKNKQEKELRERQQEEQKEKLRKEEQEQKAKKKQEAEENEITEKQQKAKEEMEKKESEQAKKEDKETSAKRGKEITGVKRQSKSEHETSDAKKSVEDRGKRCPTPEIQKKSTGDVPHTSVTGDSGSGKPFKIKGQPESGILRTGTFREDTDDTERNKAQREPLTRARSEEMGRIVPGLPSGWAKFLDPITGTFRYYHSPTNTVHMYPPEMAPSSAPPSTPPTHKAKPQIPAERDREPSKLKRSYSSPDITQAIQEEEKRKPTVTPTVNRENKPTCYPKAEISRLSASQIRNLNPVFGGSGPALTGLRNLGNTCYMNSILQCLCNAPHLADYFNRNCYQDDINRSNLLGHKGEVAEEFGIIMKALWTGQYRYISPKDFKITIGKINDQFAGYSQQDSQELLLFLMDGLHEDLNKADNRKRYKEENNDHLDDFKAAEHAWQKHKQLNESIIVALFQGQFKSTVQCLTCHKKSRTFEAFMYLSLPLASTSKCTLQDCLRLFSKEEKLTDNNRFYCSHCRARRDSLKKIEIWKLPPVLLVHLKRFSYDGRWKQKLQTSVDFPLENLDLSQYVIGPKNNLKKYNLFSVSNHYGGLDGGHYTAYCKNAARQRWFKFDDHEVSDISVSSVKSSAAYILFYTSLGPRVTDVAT
How it was run: as §1

USP9X = USP9X (UniProt Q93008)
How it was run: as §1

UniProt O00487 = biological target: UniProt O00487
How it was run: as §1

Measured: log2 ratio of Biotin-Ahx-Ub-VS probe labelling

UniProt O00487, sequence (O00487 whole entry): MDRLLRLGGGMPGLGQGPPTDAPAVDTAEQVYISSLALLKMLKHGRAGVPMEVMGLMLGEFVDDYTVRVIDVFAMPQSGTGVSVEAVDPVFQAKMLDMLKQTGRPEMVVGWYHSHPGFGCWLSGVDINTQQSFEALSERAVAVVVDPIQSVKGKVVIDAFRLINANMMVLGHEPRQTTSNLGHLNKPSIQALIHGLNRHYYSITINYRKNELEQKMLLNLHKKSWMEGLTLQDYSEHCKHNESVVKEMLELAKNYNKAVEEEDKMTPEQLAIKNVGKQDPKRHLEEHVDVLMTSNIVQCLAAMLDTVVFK
USP7, sequence (Q93009 whole entry, looked up): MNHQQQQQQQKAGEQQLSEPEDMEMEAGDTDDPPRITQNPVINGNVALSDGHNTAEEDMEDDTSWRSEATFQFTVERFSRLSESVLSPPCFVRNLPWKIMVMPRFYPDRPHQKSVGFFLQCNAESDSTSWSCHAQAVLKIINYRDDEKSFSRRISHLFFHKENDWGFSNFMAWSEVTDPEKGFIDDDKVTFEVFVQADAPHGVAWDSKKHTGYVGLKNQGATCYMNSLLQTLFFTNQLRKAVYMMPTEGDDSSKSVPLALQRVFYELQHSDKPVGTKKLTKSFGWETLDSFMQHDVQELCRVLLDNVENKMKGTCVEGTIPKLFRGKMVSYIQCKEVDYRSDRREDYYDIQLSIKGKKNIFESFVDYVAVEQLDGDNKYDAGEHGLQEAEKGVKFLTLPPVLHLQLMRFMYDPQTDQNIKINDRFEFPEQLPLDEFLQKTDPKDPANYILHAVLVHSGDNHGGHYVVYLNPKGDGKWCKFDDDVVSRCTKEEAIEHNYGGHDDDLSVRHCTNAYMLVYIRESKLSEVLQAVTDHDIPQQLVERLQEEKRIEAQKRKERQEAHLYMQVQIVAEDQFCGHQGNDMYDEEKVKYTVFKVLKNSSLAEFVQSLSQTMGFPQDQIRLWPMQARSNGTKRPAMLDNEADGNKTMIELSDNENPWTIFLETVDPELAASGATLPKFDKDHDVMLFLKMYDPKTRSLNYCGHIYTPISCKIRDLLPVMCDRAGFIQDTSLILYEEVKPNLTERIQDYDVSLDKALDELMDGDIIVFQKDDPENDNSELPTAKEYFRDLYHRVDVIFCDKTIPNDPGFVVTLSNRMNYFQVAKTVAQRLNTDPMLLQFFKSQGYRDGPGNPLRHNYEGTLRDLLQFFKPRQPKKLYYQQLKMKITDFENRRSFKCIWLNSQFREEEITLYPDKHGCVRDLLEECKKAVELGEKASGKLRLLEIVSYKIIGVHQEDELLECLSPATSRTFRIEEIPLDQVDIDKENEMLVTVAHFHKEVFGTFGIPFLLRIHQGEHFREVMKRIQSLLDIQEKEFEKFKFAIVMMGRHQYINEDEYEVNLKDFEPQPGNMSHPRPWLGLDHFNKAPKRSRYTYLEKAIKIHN
USP46, sequence (P62068 whole entry): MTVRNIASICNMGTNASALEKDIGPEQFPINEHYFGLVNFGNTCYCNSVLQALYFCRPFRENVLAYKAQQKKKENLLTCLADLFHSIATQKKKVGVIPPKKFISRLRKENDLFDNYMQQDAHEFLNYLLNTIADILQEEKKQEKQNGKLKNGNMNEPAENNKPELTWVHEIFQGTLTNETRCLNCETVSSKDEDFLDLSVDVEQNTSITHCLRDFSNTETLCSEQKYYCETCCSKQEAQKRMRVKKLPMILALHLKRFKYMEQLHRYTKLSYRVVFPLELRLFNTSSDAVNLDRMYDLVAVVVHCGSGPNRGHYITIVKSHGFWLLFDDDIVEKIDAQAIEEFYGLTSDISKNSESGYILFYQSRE
USP54, sequence (Q70EL1 whole entry): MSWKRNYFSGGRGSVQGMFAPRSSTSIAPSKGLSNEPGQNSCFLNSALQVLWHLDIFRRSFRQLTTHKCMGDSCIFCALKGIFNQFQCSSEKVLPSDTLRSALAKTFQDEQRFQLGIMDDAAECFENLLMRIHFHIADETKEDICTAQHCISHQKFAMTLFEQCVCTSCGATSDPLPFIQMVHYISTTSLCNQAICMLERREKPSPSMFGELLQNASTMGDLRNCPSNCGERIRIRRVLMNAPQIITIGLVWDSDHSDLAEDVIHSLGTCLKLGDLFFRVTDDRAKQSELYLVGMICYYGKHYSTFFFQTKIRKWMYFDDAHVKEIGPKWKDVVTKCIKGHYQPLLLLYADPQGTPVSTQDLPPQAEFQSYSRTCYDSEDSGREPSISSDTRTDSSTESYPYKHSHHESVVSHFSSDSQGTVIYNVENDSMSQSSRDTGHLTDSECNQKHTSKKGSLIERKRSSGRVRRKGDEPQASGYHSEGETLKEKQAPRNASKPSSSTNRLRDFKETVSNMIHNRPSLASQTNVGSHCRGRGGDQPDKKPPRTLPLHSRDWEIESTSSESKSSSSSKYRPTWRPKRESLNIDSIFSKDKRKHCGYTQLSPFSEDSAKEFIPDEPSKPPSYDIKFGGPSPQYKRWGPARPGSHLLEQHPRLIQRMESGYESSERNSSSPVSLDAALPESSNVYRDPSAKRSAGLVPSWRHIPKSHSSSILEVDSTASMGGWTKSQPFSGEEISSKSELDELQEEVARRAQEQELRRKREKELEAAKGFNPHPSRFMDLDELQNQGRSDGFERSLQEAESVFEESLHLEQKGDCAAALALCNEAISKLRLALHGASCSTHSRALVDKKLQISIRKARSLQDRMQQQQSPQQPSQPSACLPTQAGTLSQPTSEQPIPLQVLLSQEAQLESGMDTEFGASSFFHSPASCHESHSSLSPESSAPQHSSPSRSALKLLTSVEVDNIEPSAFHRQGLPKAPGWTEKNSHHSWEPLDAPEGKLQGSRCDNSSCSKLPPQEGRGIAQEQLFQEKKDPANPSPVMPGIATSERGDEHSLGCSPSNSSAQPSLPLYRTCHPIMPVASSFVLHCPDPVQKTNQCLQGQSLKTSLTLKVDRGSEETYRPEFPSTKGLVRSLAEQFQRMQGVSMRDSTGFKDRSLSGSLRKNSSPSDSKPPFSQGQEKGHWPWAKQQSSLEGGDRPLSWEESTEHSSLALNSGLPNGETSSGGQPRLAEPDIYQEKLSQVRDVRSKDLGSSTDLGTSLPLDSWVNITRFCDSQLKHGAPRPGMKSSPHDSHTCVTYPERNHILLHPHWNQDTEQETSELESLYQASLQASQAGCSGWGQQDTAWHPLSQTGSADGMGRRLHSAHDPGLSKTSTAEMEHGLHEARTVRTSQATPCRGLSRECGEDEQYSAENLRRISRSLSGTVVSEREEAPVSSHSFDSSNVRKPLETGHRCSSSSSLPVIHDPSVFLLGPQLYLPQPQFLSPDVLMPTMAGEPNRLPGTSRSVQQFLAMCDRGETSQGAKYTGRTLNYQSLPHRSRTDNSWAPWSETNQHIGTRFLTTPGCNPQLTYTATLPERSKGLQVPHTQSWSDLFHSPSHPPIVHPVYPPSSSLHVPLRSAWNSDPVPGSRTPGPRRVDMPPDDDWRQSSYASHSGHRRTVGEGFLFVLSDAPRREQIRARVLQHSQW

Cc1nnc(C(NC(=O)CCl)c2ccccc2)n1C (stereo not given)
inactive: USP42 0.478 | USP46 0.418 | USP47 0.26 | USP48 0.313 | USP5 0.627 | USP54 0.407 | USP7 0.438 | USP8 0.467 | USP9X 0.432 | UniProt O00487 0.442
